Values joined by “and” are separate entries in the source; they are usually repeats but may differ in a detail not shown here. Equal entries are not always repeated. Records with an inconclusive call do not appear. A call without a number means that no potency is given here. The source holds several records for some structures; these can differ, active in one and inactive in another. Active and inactive are the calls of the source. Unless noted, calls follow the shape of the dose curve; as a rule, active = well fitted curve in the direction sought with a large enough effect in the repeat runs; inconclusive = weak or mixed curves; inactive = no such curve, though single readings can be large; an effect the other way counts as inactive or inconclusive.
Tests used:
[1] = qHTS assay to identify small molecule antagonists of the estrogen receptor alpha (ER-alpha) signaling pathway using the BG1 cell line in the presence of 0.1 nM 17-beta-estradiol - cell viability counter screen (AID 1259241); also: nearly all actives have a fitted effect of over 40% in size
Method in brief: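 Viability in VM7Luc4E2 cells after 22 hr compound exposure under 0.1 nM 17beta-estradiol stimulation, by CellTiter-Fluor.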

[2] = qHTS assay to identify small molecule antagonists of the androgen receptor (AR) signaling pathway using the MDA cell line in the presence of 0.5 nM R1881 - cell viability counter screen (AID 1259242); also: nearly all actives have a fitted effect of over 45% in size
Method in brief: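 Human breast carcinoma MDA-kb2 cells, cultured without CO2, receive compounds alongside 0.5 nM (final) R1881 agonist. After 16 hr at 37C, viability is taken as live-cell protease signal.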

[3] = biological target: Estrogen receptor (Homo sapiens) (UniProt P03372); assay: qHTS assay to identify small molecule antagonists of the estrogen receptor alpha (ER-alpha) signaling pathway using the BG1 cell line in the presence of 0.1 nM 17-beta-estradiol (AID 1259244); also: nearly all actives have a fitted effect of over 50% in size
Method in brief: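 Seeding of stripped-serum-adapted VM7Luc4E2 cells, 24 h attachment, compound transfer, then 0.1 nM final 17beta-estradiol; after 22 h incubation, ONE-Glo reagent and luminescence reading.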

[4] = qHTS assay to identify small molecule phospholipidosis (PLD) inducers (AID 1259344; active = well fitted curve in the direction sought with a large enough effect; an effect the other way counts as inactive or inconclusive)
Method in brief: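 Phospholipid accumulation was scored by imaging: fixed, Hoechst-counterstained HepG2 cells stained with LipidTOX Red after 24 h compound exposure at 37 C. Read-outs were pit count and pit intensity per well or per cell, with amiodarone and DMSO controls.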

[5] = qHTS assay to identify small molecule HDAC inhibitors (AID 1259364);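 also: wild-type HCT-116 cells with endogenous class I/II HDAC activity; top concentration of the series differs between compounds; nearly all actives have a fitted effect of over 45% in size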
Method in brief: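 After a 2 hr compound incubation (37C, 5% CO2), HCT-116 cells seeded at 1,500/well the day before received HDAC-Glo reagent; signal read as luminescence after 30 min at room temperature.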

[6] = qHTS assay to identify small molecule HDAC inhibitors - cell viability counter screen (AID 1259365); also: series mostly up to about 92 µM; nearly all actives have a fitted effect of over 50% in size
Method in brief: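 Cytotoxicity was gauged in wild-type HCT-116 cells after a brief 2hr treatment with DMSO-dissolved compounds at 37C and 5% CO2, using CellTiter-Glo luminescence developed for 30min at room temperature.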

[7] = qHTS assay to identify small molecule agonists of the sonic hedgehog signaling (Shh) pathway - cell viability counter screen (AID 1259366); also: nearly all actives have a fitted effect of over 50% in size; also: potency is read from the fitted curve at half-maximal effect
Method in brief: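 Stable Gli1-Luc NIH/3T3 clone, 2,000 cells/well. Compound exposure 24hr at 37C. Read-out: CellTiter-Fluor fluorescence.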

[8] = qHTS assay to identify small molecule antagonists of the sonic hedgehog signaling (Shh) pathway - cell viability counter screen (AID 1259367); also: nearly all actives have a fitted effect of over 55% in size
Method in brief: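 Viability was read by CellTiter-Fluor fluorescence in the same wells, reagent added 23 hr into compound treatment and incubated 1 hr at 37C. The 3T3 Gli1-Luc reporter cells (2,000/well) received conditioned medium after compound and ran 24 hr.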

[9] = qHTS assay to identify small molecule agonists of the sonic hedgehog signaling (Shh) pathway (AID 1259368; calls by dose curve;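 also: NIH/3T3-derived 3T3Gli1-Luc cells carrying a stable Gli1-driven firefly luciferase reporter; series mostly up to about 92 µM; nearly all actives have a fitted effect of over 15% in size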)
Method in brief: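 Stable NIH/3T3 Gli1-Luc reporter clone; 24 hr cpd exposure after a 4 hr settling period; luminescence endpoint.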

[10] = biological target: Androgen receptor (Homo sapiens) (UniProt P10275); assay: qHTS assay to identify small molecule antagonists of the androgen receptor (AR) signaling pathway using the MDA cell line in the presence of 0.5 nM R1881 (AID 1259243); also: nearly all actives have a fitted effect of over 50% in size; also: potency is read from the fitted curve at half-maximal effect
Method in brief: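 Cells: MDA-kb2 (MMTV-luc). Stimulus: 0.5 nM R1881. Time: 16 hr, 37C, no CO2. Detection: ONE-Glo luminescence after 30 min at RT.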

Estrogen receptor (Homo sapiens), sequence (P03372 whole entry, looked up): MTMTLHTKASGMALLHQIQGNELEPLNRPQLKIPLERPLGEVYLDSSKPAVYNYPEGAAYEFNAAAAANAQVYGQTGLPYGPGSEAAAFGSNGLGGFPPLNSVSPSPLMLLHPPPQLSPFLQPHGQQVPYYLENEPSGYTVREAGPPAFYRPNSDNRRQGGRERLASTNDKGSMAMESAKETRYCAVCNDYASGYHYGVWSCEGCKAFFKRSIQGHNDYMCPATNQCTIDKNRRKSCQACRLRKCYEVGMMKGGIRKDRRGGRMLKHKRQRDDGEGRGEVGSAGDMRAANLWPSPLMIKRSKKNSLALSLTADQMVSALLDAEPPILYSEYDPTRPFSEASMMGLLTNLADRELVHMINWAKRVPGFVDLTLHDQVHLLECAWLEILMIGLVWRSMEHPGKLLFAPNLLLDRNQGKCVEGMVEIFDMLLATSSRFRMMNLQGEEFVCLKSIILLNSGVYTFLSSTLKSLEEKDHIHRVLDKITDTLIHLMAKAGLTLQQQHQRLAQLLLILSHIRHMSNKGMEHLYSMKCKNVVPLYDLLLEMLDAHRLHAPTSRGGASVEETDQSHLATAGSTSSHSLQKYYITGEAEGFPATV
Androgen receptor (Homo sapiens), sequence (P10275 whole entry, looked up): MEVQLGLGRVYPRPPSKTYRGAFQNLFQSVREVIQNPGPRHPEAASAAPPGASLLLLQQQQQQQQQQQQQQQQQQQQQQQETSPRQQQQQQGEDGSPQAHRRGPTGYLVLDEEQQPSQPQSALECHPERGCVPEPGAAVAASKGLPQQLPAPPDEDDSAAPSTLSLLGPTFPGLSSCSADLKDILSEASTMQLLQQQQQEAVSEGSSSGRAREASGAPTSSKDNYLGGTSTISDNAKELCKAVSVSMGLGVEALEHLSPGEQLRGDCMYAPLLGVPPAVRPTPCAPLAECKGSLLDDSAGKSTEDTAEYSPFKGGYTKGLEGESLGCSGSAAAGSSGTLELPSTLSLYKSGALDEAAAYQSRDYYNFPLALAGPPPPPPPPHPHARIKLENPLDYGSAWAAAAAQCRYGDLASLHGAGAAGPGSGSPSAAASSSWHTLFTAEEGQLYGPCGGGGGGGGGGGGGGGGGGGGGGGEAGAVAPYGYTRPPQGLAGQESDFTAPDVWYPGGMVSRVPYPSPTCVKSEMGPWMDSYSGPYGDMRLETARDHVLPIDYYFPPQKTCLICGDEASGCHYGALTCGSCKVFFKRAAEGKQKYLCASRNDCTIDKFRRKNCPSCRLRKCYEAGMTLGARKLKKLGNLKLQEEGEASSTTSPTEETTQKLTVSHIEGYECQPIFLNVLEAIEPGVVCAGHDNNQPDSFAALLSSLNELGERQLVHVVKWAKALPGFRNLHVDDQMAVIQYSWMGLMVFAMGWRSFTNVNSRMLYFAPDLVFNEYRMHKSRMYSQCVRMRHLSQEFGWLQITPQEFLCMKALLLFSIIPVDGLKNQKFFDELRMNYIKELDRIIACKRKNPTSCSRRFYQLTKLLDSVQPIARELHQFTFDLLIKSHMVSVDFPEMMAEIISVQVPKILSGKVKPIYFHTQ

Nc1cc(=O)[nH]c(N)n1
outcome [1]: inactive
Potency [2]: inactive
outcome [3]: inactive
PLD induction [4]: 1.63% [at 7.66 µM] (inactive)
Potency [5]: inactive
outcome [6]: inactive
Potency [7]: inactive
Potency [8]: inactive
outcome [9]: inactive

CCN1CCC[C@H]1CNC(=O)c1cc(S(N)(=O)=O)ccc1OC
outcome [1]: inactive
Potency [2]: inactive
Potency [10]: inactive
Potency [4]: inactive
Potency [5]: inactive
outcome [6]: inactive
Potency [7]: inactive
Potency [8]: inactive
outcome [9]: inactive

CC(C)NC(=O)NC(C)C
outcome [1]: inactive
Potency [2]: inactive
Potency [10]: inactive
outcome [3]: inactive
Potency [5]: inactive
outcome [6]: inactive
Potency [8]: inactive
outcome [9]: inactive

CCCCNC(=O)NCCCC
outcome [1]: inactive
Potency [2]: inactive
Potency [10]: inactive
outcome [3]: inactive
Potency [5]: inactive
outcome [6]: inactive
Potency [7]: inactive
Potency [8]: inactive
outcome [9]: inactive

CC1(C)C(O)C(C)(C)C1O (centres undefined)
outcome [1]: inactive
Potency [2]: inactive
Potency [10]: inactive
outcome [3]: inactive
Potency [5]: inactive
outcome [6]: inactive
Potency [8]: inactive
outcome [9]: inactive

CC(C)(c1ccc(O)cc1)c1ccc(O)cc1
outcome [1]: inactive
Potency [2]: inactive
Potency [10]: 9.58 µM (active) and 6.98 µM (active)
Potency [4]: inactive
Potency [5]: inactive
outcome [6]: inactive
Potency [7]: inactive and 12.4 µM (active)
outcome [9]: inactive

O=C1CC2CC1C1CCCC21 (centres undefined)
outcome [1]: inactive
Potency [2]: inactive
Potency [10]: inactive
outcome [3]: inactive
Potency [5]: inactive
outcome [6]: inactive
Potency [7]: inactive
Potency [8]: inactive
outcome [9]: inactive

CCN1CCC[C@H]1CNC(=O)c1c(O)c(Cl)cc(Cl)c1OC
outcome [1]: inactive
Potency [2]: inactive
outcome [3]: inactive
Potency [4]: inactive
Potency [5]: inactive
outcome [6]: inactive
Potency [7]: inactive
Potency [8]: inactive
outcome [9]: inactive

C=C(C)C(=O)OCCCCCCCC(C)C
outcome [1]: inactive
Potency [2]: inactive
Potency [10]: inactive
outcome [3]: inactive
Potency [5]: inactive
outcome [6]: inactive
outcome [9]: inactive

CS(=O)(=O)O
outcome [1]: inactive
Potency [2]: inactive
Potency [10]: inactive
outcome [3]: inactive
Potency [5]: inactive
outcome [6]: inactive
Potency [7]: inactive
Potency [8]: inactive
outcome [9]: inactive

CC(=O)Nc1c(I)cc(I)c(C(=O)O)c1I
outcome [1]: inactive
Potency [2]: inactive
outcome [3]: inactive
Potency [4]: inactive
Potency [5]: inactive
outcome [6]: inactive
Potency [7]: inactive
Potency [8]: inactive
outcome [9]: inactive

Nc1nc2c(ncn2COC(CO)CO)c(=O)[nH]1
outcome [1]: inactive
Potency [2]: inactive
outcome [3]: inactive
Potency [4]: inactive
Potency [5]: inactive
outcome [6]: inactive
Potency [7]: inactive
Potency [8]: inactive
outcome [9]: inactive

C[C@](N)(Cc1ccc(O)cc1)C(=O)O
activity change, negative = cytotoxicity [1]: 0.275% [at 8.39 µM] (inactive)
viability change, negative = cytotoxic [2]: 2.64% [at 8.39 µM] (inactive)
activity change, negative = inhibition [3]: -5.6% [at 8.39 µM] (inactive)
Potency [4]: inactive
activity change, negative = cytotoxicity [6]: -1.98% [at 8.39 µM] (inactive)
viability change, negative = cytotoxic [7]: 4.48% [at 8.39 µM] (inactive)
viability change, negative = cytotoxic [8]: 4.1% [at 8.39 µM] (inactive)
activity change [9]: -0.726% [at 8.39 µM] (inactive)

CC(=O)OCC(=O)[C@@]1(O)CC[C@H]2[C@@H]3CCC4=CC(=O)CC[C@]4(C)[C@H]3C(=O)C[C@@]21C
outcome [1]: inactive
Potency [2]: inactive
outcome [3]: inactive
Potency [4]: inactive
Potency [5]: inactive
outcome [6]: inactive
Potency [7]: inactive
Potency [8]: inactive
outcome [9]: inactive

COc1ccccc1OCC(O)CN1CCN(CC(=O)Nc2c(C)cccc2C)CC1 (centres undefined)
outcome [1]: inactive
Potency [2]: inactive
outcome [3]: inactive
Potency [4]: inactive
Potency [5]: inactive
outcome [6]: inactive
Potency [7]: inactive
Potency [8]: inactive
outcome [9]: inactive

C[C@H](NC(CCc1ccccc1)C(=O)O)C(=O)N1CCC[C@H]1C(=O)O (some centres undefined)
outcome [1]: inactive
Potency [2]: inactive
outcome [3]: inactive
Potency [4]: inactive
Potency [5]: inactive
outcome [6]: inactive
Potency [7]: inactive
Potency [8]: inactive
outcome [9]: inactive

CCCc1cc(C(N)=S)ccn1
outcome [1]: inactive
Potency [2]: inactive
outcome [3]: inactive
Potency [4]: inactive
Potency [5]: inactive
outcome [6]: inactive
Potency [8]: inactive
outcome [9]: inactive

CCOC(=O)[C@H](CCc1ccccc1)N[C@@H](C)C(=O)N1[C@H](C(=O)O)C[C@@H]2CCC[C@@H]21
outcome [1]: inactive
Potency [2]: inactive
outcome [3]: inactive
Potency [4]: inactive
Potency [5]: inactive
outcome [6]: inactive
Potency [7]: inactive
Potency [8]: inactive
outcome [9]: inactive

Nc1c2c(nc3ccccc13)CCCC2O (centres undefined)
outcome [1]: inactive
Potency [2]: inactive
outcome [3]: inactive
Potency [4]: inactive
Potency [5]: inactive
outcome [6]: inactive
Potency [7]: inactive
Potency [8]: inactive
outcome [9]: inactive

c1ccc(CC2=NCCN2)cc1
outcome [1]: inactive
Potency [2]: inactive
outcome [3]: inactive
Potency [4]: inactive
outcome [6]: inactive
Potency [7]: inactive
Potency [8]: inactive
outcome [9]: inactive

COC(=O)c1c(Cl)c(Cl)c(C(=O)OC)c(Cl)c1Cl
outcome [1]: inactive
Potency [2]: inactive
outcome [3]: inactive
Potency [4]: inactive
Potency [5]: inactive
outcome [6]: inactive
Potency [7]: inactive
Potency [8]: inactive
outcome [9]: inactive

Nc1c[n+](N2CCOCC2)no1
outcome [1]: inactive
Potency [2]: inactive
outcome [3]: inactive
Potency [4]: inactive
Potency [5]: inactive
outcome [6]: inactive
Potency [8]: inactive
outcome [9]: inactive

N[C@H]1CN(c2c(F)cc3c(=O)c(C(=O)O)cn(C4C[C@H]4F)c3c2Cl)CC12CC2 (some centres undefined)
outcome [1]: inactive
Potency [2]: inactive
outcome [3]: inactive
Potency [4]: inactive
Potency [5]: inactive
outcome [6]: inactive
Potency [8]: inactive
outcome [9]: inactive

CCOC(=O)c1cccc(N)c1
outcome [1]: inactive
Potency [2]: inactive
outcome [3]: inactive
Potency [4]: inactive
Potency [5]: inactive
outcome [6]: inactive
Potency [7]: inactive
Potency [8]: inactive
outcome [9]: inactive

N=C(N)c1ccc(OCCCOc2ccc(C(=N)N)cc2)cc1
outcome [1]: inactive
Potency [2]: inactive
outcome [3]: inactive
PLD induction [4]: -2.77% [at 0.306 µM] (inactive)
Potency [5]: inactive
outcome [6]: inactive
Potency [7]: inactive
Potency [8]: inactive
outcome [9]: inactive

CCN(CC)CCNC(=O)c1cc(S(C)(=O)=O)ccc1OC
outcome [1]: inactive
Potency [2]: inactive
outcome [3]: inactive
Potency [4]: inactive
Potency [5]: inactive
outcome [6]: inactive
Potency [7]: inactive
Potency [8]: inactive
outcome [9]: inactive

Source: PubChem BioAssay (Tox21)
